Compounds with a hit are over-represented: about 18% of the library has one in this group of screens.
TGFb SMAD3 inh: qHTS for Inhibitors of TGF-b | Potency, µM (titrated, usually from 46.1 µM), for the others: at the highest dose activity, negative = inhibition, most hits filed as inhibitors | HepG2 CAGA-GFP TGF-b/SMAD3 reporter, GFP fluorescence, 18 h; TGF-beta stimulated, 500 pg/mL final | actives 1.2% (n = 410,000); further: potency means the concentration at half of the fitted maximal effect; on the % scale 0 is the no-effect control and ±100 the full control effect; nearly all actives have a fitted effect of over 65% in size
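HEPG2 CAGA-GFP cells (1000/well, DMEM with 1% FBS) were pre-incubated 2 h at 37 degrees C, given compound by pin tool, then stimulated with TGF-beta at 500 pg/mL final for 18 h before per-cell GFP fluorescence imaging.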
IL-1B inflam inh: qHTS for Inhibitors of Inflammasome Signaling: IL-1-beta AlphaLISA Primary Screen. THP-1 LPS/ATP IL-1B secretion, AlphaLISA, 16 h; stronger effect = lower value. activity change, % at 57.5 µM. actives 4.7% (n = 360,000). AID 743279, 2014; in the data active means activity change below about -50%; inconclusive means mostly about -30% to -49%; further: on the % scale 0 is the no-effect control and ±100 the full control effect
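Secreted IL-1B measured by AlphaLISA bead assay after 16 h compound exposure of THP-1 cells; compounds (final up to 57.5 uM) added 1 h before LPS (250 ng/mL) and ATP (1.25 mM) stimulation; lower signal means less secretion.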
TDP1 cell CPT: qHTS for Inhibitors of human tyrosyl-DNA phosphodiesterase 1 (TDP1): qHTS in cells in presence of CPT; Potency, µM (doses to about 46.2 µM), inactives show at the highest dose activity change, negative = growth inhibition, hits mostly inhibitors; chicken DT40 Tdp1-/-;hTDP1 cells + 20 nM CPT, ATP luminescence, 48 h; AID 686979, 2013; actives 12% (n = 420,000); further: potency means the concentration at half of the fitted maximal effect; on the % scale 0 is the no-effect control and ±100 the full control effect; nearly all actives have a fitted effect of over 55% in size
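Chicken DT40 Tdp1-/- cells stably complemented with human TDP1 were seeded at 400 cells/well in medium containing 20 nM camptothecin, exposed to pin-transferred compounds, and grown at 37 °C for at least 48 hr. Viability was read as ATP luminescence.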
TDP1 block: qHTS Assay for Inhibitors of Tyrosyl-DNA Phosphodiesterase (TDP1). Tyrosyl-DNA phosphodiesterase 1 (Homo sapiens), Q9NUW8. recombinant TDP1, AlphaScreen DNA substrate cleavage. Potency, µM (highest dose often 130 µM), for inactives: top-dose activity change, negative = inhibition, usual class: inhibitors. actives 0.28% (n = 350,000); further: potency means the concentration at half of the fitted maximal effect; on the % scale 0 is the no-effect control and ±100 the full control effect; nearly all actives have a fitted effect of over 40% in size
Target sequence (Q9NUW8 whole entry, looked up): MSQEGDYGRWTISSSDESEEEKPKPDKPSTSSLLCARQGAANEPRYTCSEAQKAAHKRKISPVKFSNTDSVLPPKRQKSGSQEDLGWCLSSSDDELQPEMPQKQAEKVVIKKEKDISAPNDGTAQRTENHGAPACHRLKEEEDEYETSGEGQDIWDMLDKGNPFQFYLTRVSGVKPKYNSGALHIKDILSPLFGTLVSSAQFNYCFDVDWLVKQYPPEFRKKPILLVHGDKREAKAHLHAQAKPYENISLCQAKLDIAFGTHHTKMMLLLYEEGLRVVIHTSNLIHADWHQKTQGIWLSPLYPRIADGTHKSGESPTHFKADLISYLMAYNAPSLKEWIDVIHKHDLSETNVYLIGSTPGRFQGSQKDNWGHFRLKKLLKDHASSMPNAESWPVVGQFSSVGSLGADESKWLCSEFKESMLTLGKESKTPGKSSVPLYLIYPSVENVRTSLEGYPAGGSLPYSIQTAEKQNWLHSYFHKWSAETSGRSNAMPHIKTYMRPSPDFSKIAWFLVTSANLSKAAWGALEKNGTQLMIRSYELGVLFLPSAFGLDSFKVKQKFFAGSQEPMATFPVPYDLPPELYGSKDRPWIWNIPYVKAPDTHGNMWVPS
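Here, a 5' biotin and 3' phosphotyrosine-FITC DNA oligonucleotide reports Tdp1 activity: intact substrate bridges AlphaScreen beads, while cleavage leaves a 3' phosphate and drops signal. All incubations at room temperature.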
HepG2 viability: qHTS for Inhibitors of TGF-b: Cytotox Counterscreen. HepG2 CAGA-GFP viability, ATP luminescence, 18 h. Potency, µM (doses to about 46.1 µM), for inactives: top-dose activity change, negative = cytotoxicity, actives largely listed as cytotoxic. actives 0.76% (n = 410,000); further: potency means the concentration at half of the fitted maximal effect
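HepG2 CAGA-GFP cells (1000/well, DMEM with 1% FBS) received compound, then TGF-beta at 500 pg/mL final, and were incubated 18 hours at 37 degrees C. Viability was read by CellTiter-Glo luminescence. Media-only wells were set as complete cell-killing and DMSO as no toxicity.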
DT40 TDP1 no CPT: qHTS for Inhibitors of human tyrosyl-DNA phosphodiesterase 1 (TDP1): qHTS in cells in absence of CPT; DT40 Tdp1-/- hTDP1 cells, no CPT, ATP luminescence, 48 h; Potency, µM (top dose mostly 46.2 µM), without a hit: at the top dose activity change, negative = growth inhibition, usual class: inhibitors; actives 15% (n = 420,000); AID 686978, 2013; further: potency means the concentration at half of the fitted maximal effect; on the % scale 0 is the no-effect control and ±100 the full control effect; nearly all actives have a fitted effect of over 55% in size
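DT40 Tdp1-/-;hTDP1 cells, no CPT (DMSO vehicle only), 400 cells/well; compounds pin-transferred; ≥48 hr, 37 °C; CellTiter-Glo 30 min RT dark, luminescence read.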
* hit, by the source's call; i = inactive; ? = inconclusive; / = no result shown; [ ] = dose if it differs, or a comment. Unless noted, the call rests on the fitted dose curve; in most records, active means well fitted curve in the direction sought with a large enough effect; inconclusive means small, poorly fitted or top-dose-only effect, or another doubt; inactive means no such curve, though single readings can be large; an effect the other way counts as inactive or inconclusive.

SMILES | TGFb SMAD3 inh | IL-1B inflam inh | TDP1 cell CPT | TDP1 block | HepG2 viability | DT40 TDP1 no CPT
O=C1S/C(=C\c2ccc(N3CCOCC3)o2)C(=O)N1c1ccccc1 | 27% | -104* | 1.6µM* | 5% | -18% | 8.2µM*
COc1ccc(Cl)cc1NC(=O)C1CSC(c2ccncc2)=N1 (configuration not stated) | 3% | -3 | 21µM* | -7% | -27% | ?
Cc1cccn2c(=O)c(/C=C(\C#N)c3nc4ccccc4[nH]3)c(Oc3ccc(C(C)(C)C)cc3)nc12 | 266% | / | 5% | 2% | 1% | -14%
CCCC12CN3CC(CCC)(CN(C1)C3c1ccccc1)C2=O (configuration not stated) | 2% | / | 4.1µM* | 5% | 3% | ?
C=CCN1CC(C(=O)N2CCC(Cc3ccc(Cl)cc3)(C(=O)OCC)CC2)CC1=O (configuration not stated) | 0% | 17 | ? | 0% | -5% | -26%
CC(=O)Nc1cc(-c2cccc(C(=O)NCCO)c2)cn2c(-c3ccc(F)cc3)cnc12 | -2% | -21 | 15µM* | / | -26% | 21µM*
Cc1c(C#N)c(NC(=O)CCl)n(Cc2ccccc2)c1C | ? | -57* | 2.6µM* | 5% | -50% | 2.6µM*
CCOC(=O)c1ccc2[nH]c(CSc3nnc(-c4cccc(F)c4)n3C)cc(=O)c2c1 | 14% | / | 2% | 5% | 0% | 2%
CN1CCN(C(=O)c2ccccc2Nc2ccc(SC(F)F)cc2)CC1 | -9% | -18 | ? | 0% | -16% | 16µM*
COc1ccc(/C=C/C(=O)c2ccc(OC)cc2OC)cc1 | 1% | -105* | ? | 10% | -19% | ?
Cc1c(Cc2ccccc2)c(=O)oc2c(CN(C)C)c(O)c(Cl)cc12 | 2% | 18 | ? | -5% | -18% | 16µM*
COc1ccc(CCNc2ccc(C(CC(N)=O)NC(=O)c3cc(OC)ccc3OC)cc2[N+](=O)[O-])cc1 (configuration not stated) | ? | -19 | 26µM* | / | -18% | ?
CCc1c(C)nc2ncnn2c1N1CCC(C(=O)N2CCN(c3ccc(F)cc3)CC2)CC1 | ? | -13 | 16µM* | 1% | -1% | 15µM*
CC1Sc2ccc(S(=O)(=O)CCC(=O)NCc3ccccc3)cc2NC1=O (configuration not stated) | -2% | 16 | ? | -19% | 0% | -1%
O=C(COc1ccccc1Cl)Nc1cc(NC(=O)COc2ccccc2Cl)cc(C(=O)O)c1 | -19% | 20 | 1% | 35µM* | 16% | -12%
CCn1nnnc1NCc1ccc(OCc2ccc(F)cc2Cl)c(OC)c1 | 2% | -58* | ? | 11% | 2% | ?
CCn1c(C)cc(/C=C2/SC(=O)N(CC(=O)N3CCCC3)C2=O)c1C | 6% | -13 | -4% | / | -2% | -24%
O=C(OCC#CCSc1nnc(-c2cccc3ccccc23)o1)c1ccc(Cl)c(C(F)(F)F)c1 | / | / | / | -3% | / | /
Cc1ccc(-c2nnc(SCC(=O)N/N=C/c3ccc(C)s3)n2-c2ccccc2)cc1 | 0% | -23 | ? | 8% | 2% | 18µM*
COc1cc(/C=C/C(=O)O)cc(OC)c1OC | 0% | 14 | 8% | 7% | -4% | 3%
COC(=O)[C@]12CCCCC=C1N(Cc1ccccc1)C(=O)[C@H](CC(=O)NCc1cccc(C(F)(F)F)c1)C2 | / | -18 | ? | / | / | ?
O=C(Nc1ccc2c(c1)OCO2)O[C@@H]1C[C@H]2CCC(=O)N3CC[C@@H](C1)[C@@H]23 | 24% | -6 | ? | / | 8% | ?
CC(C)(C)c1ccc(-c2n[nH]c(=S)n2-c2ccccc2)cc1 | -14% | 34 | -16% | / | 2% | ?
Oc1ccc(-c2ccccc2)cc1CN1CCCCCC1 | -2% | -26 | ? | / | -19% | 18µM*
O=C(/C=C/[C@H]1O[C@@H](n2cnc3c(NC(=O)c4ccccc4)ncnc32)[C@H](O)[C@@H]1O)NCc1ccc2c(c1)OCO2 | -7% | -14 | 7% | / | -58% | -12%
SMILES | TGFb SMAD3 inh | IL-1B inflam inh | TDP1 cell CPT | TDP1 block | HepG2 viability | DT40 TDP1 no CPT
COc1cccc(NC(=O)c2nnn(Cc3ccc(OC)c(Br)c3)c2N)c1 | ? | / | 0% | 8% | -33% | -55%
CN(C)C1=NC[C@H](Cc2ccccc2)N1CCCC1CCCCC1 | ? | ? | 7.3µM* | -6% | -34% | 6.5µM*
COc1ccc(/C=N/Nc2nnc(Cc3ccc(OC)c(OC)c3)c(=O)[nH]2)cc1 | ? | 9 | 26µM* | 5% | -16% | 16µM*
CC1(C)CC(Nc2ccc(C(F)(F)F)cc2[N+](=O)[O-])CC(C)(C)N1 | 6% | -52* | -21% | 0% | -17% | ?
Cc1ccc(-c2nc(CSc3nnc(C)n4c3cc3occc34)c(C)o2)cc1 | -16% | / | -7% | -5% | 0% | ?
O=C(Cc1ccc(Cl)c(Cl)c1)OCCN1CCCC1 | / | / | / | -11%[56.1 µM] | / | /
NC(c1csc(Nc2nncc3ccccc23)n1)c1ccccc1Cl (configuration not stated) | ? | -22 | 29µM* | / | -95% | 15µM*
CC(=O)c1ccc(NC(=O)CSc2nnc(C3CC3)n2C2CC2)cc1 | 0% | -1 | -4% | 0% | -3% | -12%
O=C(Nc1ccnn1C1CCN(C2CCCCC2)CC1)c1ccccc1 | -9% | -14 | ? | 2% | -81% | 2%
CCc1cccc(-n2c(SCC(=O)c3c(N)n(C4CC4)c(=O)[nH]c3=O)nnc2N2CCOCC2)c1 | -1% | 6 | -13% | / | -7% | 2%
COc1cc(Nc2nc(SCC(=O)c3ccc(Br)cc3)nc3ccccc23)cc(OC)c1 | ? | / | 5.2µM* | -14% | 10µM* | 2.9µM*
CN1CCN(C(=O)C2CCCN(S(=O)(=O)c3ccc(Cl)cc3)C2)CC1 (configuration not stated) | 0% | -8 | -8% | 0% | 0% | -26%
O=C(CC[C@H]1O[C@@H](n2ccc(=O)[nH]c2=O)[C@H](O)[C@@H]1O)NCc1ccc2c(c1)OCO2 | 3% | 8 | -16% | / | 0% | 12%
